{"source": "ChEMBL document CHEMBL1157539", "about": "“Thousands of chemical starting points for antimalarial lead identification” (Nature, 2010)", "assay_type_in_all_cases": "functional", "key": {"Plasmodium falciparum [1]": {"tested_on": "Plasmodium falciparum", "assay": "GSK_TCMDC: Inhibition of Plasmodium falciparum 3D7 in whole red blood cells, using parasite LDH activity as an index of growth. Test compounds present at 2uM"}, "Plasmodium falciparum [2]": {"tested_on": "Plasmodium falciparum", "assay": "GSK_TCMDC: Inhibition of Plasmodium falciparum Dd2 in whole red blood cells, using parasite LDH activity as an index of growth. Test compounds present at 2uM"}, "HepG2": {"tested_on": "HepG2", "assay": "GSK_TCMDC: Percent inhibition of human HepG2 cell line. Test compounds present at 10uM."}}, "data": [{"smiles": "COc1ccc2[nH]c(C)cc(=NN=Cc3cc(C)ccc3O)c2c1", "values": [{"measurement": "Inhibition", "setting": "Plasmodium falciparum [1]", "result": 100, "unit": "%"}, {"measurement": "Inhibition", "setting": "Plasmodium falciparum [2]", "result": 100, "unit": "%"}, {"measurement": "Inhibition", "setting": "HepG2", "result": 78, "unit": "%"}]}, {"smiles": "CCCCCCNCc1c(O)ccc2c(CNCCCCCC)c(O)ccc12.Cl", "values": [{"measurement": "Inhibition", "setting": "Plasmodium falciparum [1]", "result": 100, "unit": "%"}, {"measurement": "Inhibition", "setting": "Plasmodium falciparum [2]", "result": 100, "unit": "%"}, {"measurement": "Inhibition", "setting": "HepG2", "result": 22, "unit": "%"}]}, {"smiles": "CN(C)Cc1cc(Nc2ccnc3cc(Cl)ccc23)ccc1O.Cl", "values": [{"measurement": "Inhibition", "setting": "Plasmodium falciparum [1]", "result": 100, "unit": "%"}, {"measurement": "Inhibition", "setting": "Plasmodium falciparum [2]", "result": 100, "unit": "%"}, {"measurement": "Inhibition", "setting": "HepG2", "result": 36, "unit": "%"}]}, {"smiles": "CCCNC(=O)c1cncc(-c2ccc(CNCCCc3ccccc3)cc2)c1.O=C(O)C(F)(F)F", "values": [{"measurement": "Inhibition", "setting": "Plasmodium falciparum [1]", "result": 100, "unit": "%"}, {"measurement": "Inhibition", "setting": "Plasmodium falciparum [2]", "result": 29, "unit": "%"}, {"measurement": "Inhibition", "setting": "HepG2", "result": 0, "unit": "%"}]}, {"smiles": "CC(C)COc1ccc(Cl)cc1Cc1nc(-c2nc3ccc(CN4CCCCC4)cc3[nH]2)co1.Cl", "values": [{"measurement": "Inhibition", "setting": "Plasmodium falciparum [1]", "result": 100, "unit": "%"}, {"measurement": "Inhibition", "setting": "Plasmodium falciparum [2]", "result": 70, "unit": "%"}, {"measurement": "Inhibition", "setting": "HepG2", "result": 49, "unit": "%"}]}, {"smiles": "CC(Cc1ccc(NC(=O)c2ccc(CC(C)NCc3ccc(Cl)c(Cl)c3)cc2)cc1)NCCc1cccc(Cl)c1", "note": "(centres undefined)", "values": [{"measurement": "Inhibition", "setting": "Plasmodium falciparum [1]", "result": 92, "unit": "%"}, {"measurement": "Inhibition", "setting": "Plasmodium falciparum [2]", "result": 33, "unit": "%"}, {"measurement": "Inhibition", "setting": "HepG2", "result": 26, "unit": "%"}]}, {"smiles": "Cc1cc(N)c2cc(NC(=O)/C=C/c3ccc([N+](=O)[O-])cc3)ccc2n1", "values": [{"measurement": "Inhibition", "setting": "Plasmodium falciparum [1]", "result": 100, "unit": "%"}, {"measurement": "Inhibition", "setting": "Plasmodium falciparum [2]", "result": 80, "unit": "%"}, {"measurement": "Inhibition", "setting": "HepG2", "result": 76, "unit": "%"}]}, {"smiles": "COc1ccc2nccc([C@@H](O)CN3CCC(NCc4cc5cccc(OCc6ccccc6)c5[nH]4)CC3)c2c1", "values": [{"measurement": "Inhibition", "setting": "Plasmodium falciparum [1]", "result": 100, "unit": "%"}, {"measurement": "Inhibition", "setting": "Plasmodium falciparum [2]", "result": 40, "unit": "%"}, {"measurement": "Inhibition", "setting": "HepG2", "result": 13, "unit": "%"}]}, {"smiles": "Cl.Fc1cccc(COc2ccc(Nc3ncnc4sc(C#C[C@H]5CCCN5)cc34)cc2F)c1", "values": [{"measurement": "Inhibition", "setting": "Plasmodium falciparum [1]", "result": 98, "unit": "%"}, {"measurement": "Inhibition", "setting": "Plasmodium falciparum [2]", "result": 17, "unit": "%"}, {"measurement": "Inhibition", "setting": "HepG2", "result": 13, "unit": "%"}]}, {"smiles": "O=c1cc(NCCCNCc2ccc(C(F)(F)F)cc2F)[nH]c2ccccc12", "values": [{"measurement": "Inhibition", "setting": "Plasmodium falciparum [1]", "result": 93, "unit": "%"}, {"measurement": "Inhibition", "setting": "Plasmodium falciparum [2]", "result": 48, "unit": "%"}, {"measurement": "Inhibition", "setting": "HepG2", "result": 1, "unit": "%"}]}, {"smiles": "CC(=NNC(S)=NC(c1ccccc1)c1ccccc1)c1ccccn1", "values": [{"measurement": "Inhibition", "setting": "Plasmodium falciparum [1]", "result": 98, "unit": "%"}, {"measurement": "Inhibition", "setting": "Plasmodium falciparum [2]", "result": 97, "unit": "%"}, {"measurement": "Inhibition", "setting": "HepG2", "result": 45, "unit": "%"}]}, {"smiles": "Cc1nc(-c2nc(N3CCC(C(N)=O)CC3)ncc2-c2ccsc2)sc1C", "values": [{"measurement": "Inhibition", "setting": "Plasmodium falciparum [1]", "result": 93, "unit": "%"}, {"measurement": "Inhibition", "setting": "Plasmodium falciparum [2]", "result": 33, "unit": "%"}, {"measurement": "Inhibition", "setting": "HepG2", "result": 0, "unit": "%"}]}, {"smiles": "Cc1nc(-c2ccc(C(F)(F)F)cn2)sc1C(=O)N1CCc2cc3nccc(N4CCN5CCC[C@H]5C4)c3cc21.Cl", "values": [{"measurement": "Inhibition", "setting": "Plasmodium falciparum [1]", "result": 100, "unit": "%"}, {"measurement": "Inhibition", "setting": "Plasmodium falciparum [2]", "result": 72, "unit": "%"}, {"measurement": "Inhibition", "setting": "HepG2", "result": 5, "unit": "%"}]}, {"smiles": "CCc1c(CCNC/C=C/C=C/CNCCc2ccc(OC)c(OC)c2CC)ccc(OC)c1OC.Cl", "values": [{"measurement": "Inhibition", "setting": "Plasmodium falciparum [1]", "result": 100, "unit": "%"}, {"measurement": "Inhibition", "setting": "Plasmodium falciparum [2]", "result": 99, "unit": "%"}, {"measurement": "Inhibition", "setting": "HepG2", "result": 75, "unit": "%"}]}, {"smiles": "CC(C)CCNCC(O)Cn1c2ccc(Cl)cc2c2cc(Cl)ccc21", "note": "(centres undefined)", "values": [{"measurement": "Inhibition", "setting": "Plasmodium falciparum [1]", "result": 99, "unit": "%"}, {"measurement": "Inhibition", "setting": "Plasmodium falciparum [2]", "result": 99, "unit": "%"}, {"measurement": "Inhibition", "setting": "HepG2", "result": 36, "unit": "%"}]}, {"smiles": "O=C(c1cc(-c2cccs2)n[nH]1)N1CCN(S(=O)(=O)c2ccc(Cl)cc2)CC1", "values": [{"measurement": "Inhibition", "setting": "Plasmodium falciparum [1]", "result": 96, "unit": "%"}, {"measurement": "Inhibition", "setting": "Plasmodium falciparum [2]", "result": 95, "unit": "%"}, {"measurement": "Inhibition", "setting": "HepG2", "result": 0, "unit": "%"}]}, {"smiles": "O=C(/C=C/c1ccc(Cl)c(Cl)c1)N1CCC(CCN2CCC(c3nc4cc(O)ccc4[nH]3)CC2)CC1", "values": [{"measurement": "Inhibition", "setting": "Plasmodium falciparum [1]", "result": 100, "unit": "%"}, {"measurement": "Inhibition", "setting": "Plasmodium falciparum [2]", "result": 60, "unit": "%"}, {"measurement": "Inhibition", "setting": "HepG2", "result": 42, "unit": "%"}]}, {"smiles": "CNC(=O)c1cnc(Nc2ccc(N3CCN(C)CC3)cc2)nc1Nc1ccccc1OC.O=C(O)C(F)(F)F", "values": [{"measurement": "Inhibition", "setting": "Plasmodium falciparum [1]", "result": 100, "unit": "%"}, {"measurement": "Inhibition", "setting": "Plasmodium falciparum [2]", "result": 84, "unit": "%"}, {"measurement": "Inhibition", "setting": "HepG2", "result": 8, "unit": "%"}]}, {"smiles": "N#Cc1ccc(CN2CCC(Oc3ccc(NC(=O)c4cccs4)cc3Cl)C2)cc1.O=C(O)C(F)(F)F", "note": "(centres undefined)", "values": [{"measurement": "Inhibition", "setting": "Plasmodium falciparum [1]", "result": 96, "unit": "%"}, {"measurement": "Inhibition", "setting": "Plasmodium falciparum [2]", "result": 95, "unit": "%"}, {"measurement": "Inhibition", "setting": "HepG2", "result": 31, "unit": "%"}]}, {"smiles": "COc1ccc2nccc([C@@H](O)CN3CCC(NC(=O)/C(=C/c4ccccc4)c4ccc(-c5ccccc5)cc4)CC3)c2c1", "values": [{"measurement": "Inhibition", "setting": "Plasmodium falciparum [1]", "result": 94, "unit": "%"}, {"measurement": "Inhibition", "setting": "Plasmodium falciparum [2]", "result": 38, "unit": "%"}, {"measurement": "Inhibition", "setting": "HepG2", "result": 4, "unit": "%"}]}, {"smiles": "CCOC(=O)c1ccc(N2CCN(CCCNC(=O)/C(=C/C=C/c3cc4cc(Cl)c(Cl)cc4[nH]3)OC)CC2)cc1", "values": [{"measurement": "Inhibition", "setting": "Plasmodium falciparum [1]", "result": 93, "unit": "%"}, {"measurement": "Inhibition", "setting": "Plasmodium falciparum [2]", "result": 72, "unit": "%"}, {"measurement": "Inhibition", "setting": "HepG2", "result": 39, "unit": "%"}]}, {"smiles": "Cc1cc2ncn(-c3nccc(NCc4ccc(F)cc4)n3)c2cc1C.O=C(O)C(F)(F)F", "values": [{"measurement": "Inhibition", "setting": "Plasmodium falciparum [1]", "result": 98, "unit": "%"}, {"measurement": "Inhibition", "setting": "Plasmodium falciparum [2]", "result": 83, "unit": "%"}, {"measurement": "Inhibition", "setting": "HepG2", "result": 10, "unit": "%"}]}, {"smiles": "CC(c1cccc(S(=O)(=O)NCc2cccc(C(F)(F)F)c2)c1)N1CCC(N2CCCCC2)CC1", "note": "(centres undefined)", "values": [{"measurement": "Inhibition", "setting": "Plasmodium falciparum [1]", "result": 99, "unit": "%"}, {"measurement": "Inhibition", "setting": "Plasmodium falciparum [2]", "result": 35, "unit": "%"}, {"measurement": "Inhibition", "setting": "HepG2", "result": 37, "unit": "%"}]}, {"smiles": "COc1ccc(C(=O)CCC(=O)N(CCC2CCCN2C)Cc2ccc(-c3ccc(CNCCc4ccc(S(C)(=O)=O)cc4)cn3)cc2)cc1F.O=C(O)C(F)(F)F", "note": "(centres undefined)", "values": [{"measurement": "Inhibition", "setting": "Plasmodium falciparum [1]", "result": 93, "unit": "%"}, {"measurement": "Inhibition", "setting": "Plasmodium falciparum [2]", "result": 45, "unit": "%"}, {"measurement": "Inhibition", "setting": "HepG2", "result": 13, "unit": "%"}]}, {"smiles": "Cc1nc(-c2nc(NCCc3cnccn3)ncc2-c2ccsc2)sc1C", "values": [{"measurement": "Inhibition", "setting": "Plasmodium falciparum [1]", "result": 98, "unit": "%"}, {"measurement": "Inhibition", "setting": "Plasmodium falciparum [2]", "result": 40, "unit": "%"}, {"measurement": "Inhibition", "setting": "HepG2", "result": 0, "unit": "%"}]}, {"smiles": "Cl.Nc1ccc2c(N)c3ccccc3nc2c1", "values": [{"measurement": "Inhibition", "setting": "Plasmodium falciparum [1]", "result": 93, "unit": "%"}, {"measurement": "Inhibition", "setting": "Plasmodium falciparum [2]", "result": 74, "unit": "%"}, {"measurement": "Inhibition", "setting": "HepG2", "result": 20, "unit": "%"}]}, {"smiles": "Cl.Oc1cccc(Nc2ccnc3cc(-c4cc5ccccc5o4)ccc23)c1", "values": [{"measurement": "Inhibition", "setting": "Plasmodium falciparum [1]", "result": 100, "unit": "%"}, {"measurement": "Inhibition", "setting": "Plasmodium falciparum [2]", "result": 71, "unit": "%"}, {"measurement": "Inhibition", "setting": "HepG2", "result": 9, "unit": "%"}]}, {"smiles": "Cc1cc(C(=O)NC2CCN(Cc3ccccc3)CC2)ccc1-c1nc2ccc(C(F)(F)F)cc2[nH]1", "values": [{"measurement": "Inhibition", "setting": "Plasmodium falciparum [1]", "result": 95, "unit": "%"}, {"measurement": "Inhibition", "setting": "Plasmodium falciparum [2]", "result": 2, "unit": "%"}, {"measurement": "Inhibition", "setting": "HepG2", "result": 19, "unit": "%"}]}]}
